Source: PubChem BioAssay AID431 (Sanford-Burnham Center for Chemical Genomics, 2006)
The campaign covered roughly 63,000 compounds. About 1,100 (1.7%) were called active. The sample holds actives, similar compounds and a random draw of the others, so the mix is not that of the screen. Potency and affinity values are given separately. Values without a mark were called inactive.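 How the source made its calls: active means compounds whose percent cytotoxicity in the single-dose primary screen, scaled between solvent and toxic-drug controls, exceeds 50; inactive means the rest.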

Assay: cytotoxicity in KRAS-transformed pancreatic duct cells, primary screen, cell-based, fluorescence, HTS (AID 431);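 further: 0% = DMSO solvent wells and 100% = doxorubicin-treated wells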
Conditions: HPDE-C7K KRASV12 cells, Alamar Blue viability, 48 h; at 10 µM; hits give high values

Compound | cytotoxicity
c1cn2cc(CN3CCOCC3)nc2s1 | -3.4%
CCOc1ccc(C2CC(c3ccc(F)cc3)n3ncnc3N2)cc1 (configuration not stated) | 3.1%
CN1CCN(CCCNC(=O)c2cc3c(-c4ccc(Cl)cc4)nn(C)c3s2)CC1 | 3.3%
CCN1CCN(c2ncnc3c2cnn3-c2ccc(C)cc2C)CC1 | 11.6%
CS(=O)(=O)N(CC(=O)NCc1ccc2c(c1)OCO2)Cc1ccc(Cl)cc1 | -14.6%
CCOc1ccc(-c2nnc3n2N=C(c2ccc(OC)cc2)CS3)cc1 | -5%
CCc1nc(Nc2ccc(N3CCN(C(C)=O)CC3)cc2)c2oc3ccccc3c2n1 | 52.7% (active)
C=CCn1c(SCC(=O)NCc2ccco2)nnc1-c1ccc2ccccc2n1 | 16.6%
COc1cc(NS(=O)(=O)c2ccc(C)cc2C)cc(OC)c1OC | 30.3%
CCCC(=O)Nc1cc(-c2nn(C)c(=O)c3ccccc23)ccc1N1CCCCC1 | -4.5%
Cc1nc(Sc2nnnn2C)c2c3c(sc2n1)CCC3 | 68.5% (active)
CC1(C)CC(=O)c2cnc(NC(=O)CCc3ccccc3)nc2C1 | -12.6%
O=C(COC(=O)C(O)c1ccccc1)NC12CC3CC(CC(C3)C1)C2 (configuration not stated) | -12.9%
CCOc1cc(CNc2ncnc3nc[nH]c23)ccc1OC | 6.5%
COCCOC(=O)c1[nH]c2c(c1C)C(=O)CC(c1ccc(N(C)C)cc1)C2 (configuration not stated) | -10.1%
CN(C)Cc1c(O)ccc2occ(C(=O)c3ccccc3)c12 | 6.6%
CCCCn1nnnc1SCC(=O)Nc1ccc(C)cc1 | -4.8%
COc1cccc(NC(=O)C2CCN(c3ncccn3)CC2)c1 | 3%
CCn1c(=O)cc(OCC(=O)NC2CCCCC2)c2ccccc21 | -1.2%
O=C(Cn1ncc2c(=O)oc3ccccc3c21)NC1CC1 | -0.5%
c1csc(-c2cnc3ccccc3n2)c1 | 3.7%
O=C(O)C1C2C=CC3(CN(Cc4ccccn4)C(=O)C13)O2 (configuration not stated) | 76.1% (active)
N#CCCS(=O)(=O)c1nnnn1-c1ccccc1 | 67.8% (active)
Cc1nn(-c2cccc(C(F)(F)F)c2)c(Cl)c1/C=N/n1cnnc1 | 3.5%
Cc1cc(NS(=O)(=O)c2ccc(NC(=O)Nc3ccccc3)cc2)no1 | -21%

Compound | cytotoxicity
CCc1ccc(NC(=O)c2noc3c2CCCCC3)cc1 | 3.4%
CSc1nc(N)nc(SCC(=O)C23CC4CC(CC(C4)C2)C3)c1C#N | 76.6% (active)
COCCCn1cnc2c(c1=O)c1nc3ccccc3nc1n2-c1ccc(C)cc1 | -9.5%
COc1cccc(-c2nnc(NC(=O)c3ccc(S(=O)(=O)N(CC(C)C)CC(C)C)cc3)o2)c1 | 55.5% (active)
O=c1[nH]c(NCCCO)nc2c1C1(CCCC1)Cc1ccccc1-2 | 26.4%
O=c1oc2cc(O)ccc2c2oc3cc(O)ccc3c12 | 41%
Cc1ccc(-n2c3c(cc(C(=O)Nc4cccc(C)n4)c2=O)C(=O)CCC3)cc1 | -27.1%
COC(=O)c1[nH]c2c(c1C)C(=O)CC(c1cc(OC)ccc1OC)C2 (configuration not stated) | 18.9%
Cc1cccn2c(=O)c(C=Nc3ccccc3)c(NCc3ccco3)nc12 | -13.4%
Cc1n[nH]c(C)c1S(=O)(=O)N1CCN(c2ccccn2)CC1 | 7.4%
CCOC(=O)c1sc(NCCNc2nc(C)c(C(=O)OCC)s2)nc1C | 1%
Cc1ccc(C)c(C(=O)CSc2nnnn2-c2cccnc2)c1 | 0.6%
CCN(CC(=O)N1CCOCC1)S(=O)(=O)c1ccc(C)cc1 | -7.2%
CC(=O)C1=C(C)NC(SCC(=O)c2cc(Cl)ccc2Cl)=C(C#N)C1c1ccco1 (configuration not stated) | 60.7% (active)
O=C1CC(C(F)(F)C(F)(F)C(F)(F)C(F)F)=Nc2ccccc2N1 | -3.2%
Cc1cc(C)nc(SCC(=O)c2ccc(O)cc2O)n1 | -9.3%
COC(=O)Cn1c(CN2CCN(c3ccc(F)cc3)CC2)nc2c1c(=O)n(C)c(=O)n2C | 0.6%
CCCCCc1c(C)nc(Nc2nc(C)c3cc(OC)ccc3n2)[nH]c1=O | 9.7%
Cc1ccc(C2C3=C(CC(C)(C)CC3=O)NC3=C2C(=O)CC(C)(C)C3)o1 | -0.9%
O=C(CCSc1nc(-c2ccco2)cc(C(F)(F)F)n1)NCC1CCCO1 (configuration not stated) | 3.2%
CC(=O)Nc1ccc(NC(C)=O)s1 | -16.5%
O=C(Nc1cccc(-c2nnc(-c3ccccc3)o2)c1)c1ccco1 | 3.5%
Oc1cccc(-c2nc3ccccc3s2)c1 | 0.9%
COc1ccc(-c2oc3ncn(CCN4CCOCC4)c(=N)c3c2-c2ccc(OC)cc2)cc1 | 17.3%
Oc1ccc(-c2[nH]ncc2-c2ccc(Cl)cc2)c(O)c1 | 49.9%

Compound | cytotoxicity
O=C1C(C=NCCCn2ccnc2)=C(O)c2ccccc21 | 1%
CSC1=C(C#N)C(c2ccc(Cl)cc2)C2=C(CC(C)(C)CC2=O)N1 (configuration not stated) | 2.7%
COc1ccccc1C(=O)N1CCN(S(=O)(=O)Cc2ccccc2)CC1 | -0.3%
O=C(Nc1ccc(CN2CCCCC2)cc1)c1ccc(Br)o1 | -24.8%
CCOC(=O)c1[nH]c2ccc(OC)cc2c1NC(=O)C(C)N1CCSCC1 (configuration not stated) | 31.2%
CCOc1ccc(NS(=O)(=O)c2ccc(SC)cc2)cc1 | 8.6%
COc1ccc(C/C(O)=C(\C#N)c2nc3ccccc3s2)cc1 | 46.6%
COC(=O)C1=C(C)NC(=O)C1(NC(=O)CN1CCCC1=O)C(F)(F)F (configuration not stated) | 13.1%
O=CN1Cc2[nH]c3ccccc3c2N(c2ccc(Cl)cc2)C1=O | -0.4%
Cc1nc2ccccc2c(=O)n1/N=C/c1cccnc1 | 20.1%
CCOC(=O)Cc1csc(NC(=O)CSc2ncnc3c2cnn3-c2ccc(OC)cc2)n1 | 4.2%
CC(C)(C)NC(=O)c1ccc(COc2ccccc2Br)o1 | -20.3%
CCOc1ccc(C(=O)N2CCN(c3ccccc3)CC2)cc1OCC | -18%
O=C(c1ccccc1)c1ccncc1 | 56.1% (active)
COC(=O)c1cc(-c2c(C)oc3cc(OC(C)C)ccc3c2=O)c(C)o1 | -13.5%
CCc1sc(C(=O)NC)cc1Br | -2.9%
COC(=O)C(NC(C)=O)(Nc1ccc(Br)cn1)C(F)(F)F (configuration not stated) | 2.3%
CCCn1c(NC(=O)c2ccc(Cl)c(S(=O)(=O)N3CCCC3)c2)nc2ccccc21 | 37.6%
CC(=NC1CCCC1)c1c(C)[nH]n(-c2nc3ccccc3s2)c1=O | -31.1%
CCOC(=O)c1c(-c2cccs2)csc1NC(=O)CCCC(=O)O | 25.9%
CC(=O)Nc1ccc(S(=O)(=O)c2ccc(N)cc2)cc1 | -14.7%
CCCCCCOC(=O)C(C#N)c1nc2ccccc2nc1N1CCN(C)CC1 (configuration not stated) | 70.2% (active)
COc1ccc(-c2nnc(NC(=O)c3ccc(S(=O)(=O)N4CCCc5ccccc54)cc3)o2)cc1 | 49.3%
Cc1cc(C)c2c(=O)n(CC(=O)NCCCN3CCN(c4ccccc4F)CC3)sc2n1 | 82.2% (active)
N#Cc1nc(-c2cccs2)oc1NCCc1ccccc1 | 50.3% (active)

Compound | cytotoxicity
CC(C)=C(C#N)c1nc2ccccc2s1 | -11.4%
CCC(C)Sc1nnc(Cc2cc(=O)[nH]c(=O)[nH]2)n1-c1ccc(F)cc1 (configuration not stated) | -12.7%
Nc1c(S(=O)(=O)c2cccs2)c2nc3ccccc3nc2n1Cc1cccs1 | -15.3%
COc1cc(C(=O)Nc2ccccn2)cc(OC)c1OC | 21.5%
CCCC(=O)Nc1sc2c(c1C#N)CCCC2 | 1.4%
COC(=O)c1ccc(OC(=O)c2ccco2)cc1 | -32.6%
Cc1ccc(NC(=O)CSC2=C(C#N)C(c3ccco3)C3=C(CC(C)(C)CC3=O)N2)cc1 (configuration not stated) | 54.3% (active)
COC(=O)Cc1cc(=O)n(-c2nc3ccccc3s2)[nH]1 | 87.9% (active)
CCn1c(SCC(=O)NCc2cccs2)nnc1-c1ccncc1 | -3.4%
CN(C)CCCN1c2ccccc2CCc2ccc(Cl)cc21 | 47.6%
Cc1ccc(S(=O)(=O)C(C#N)c2nc3ccccc3nc2N2CCCC2)cc1C (configuration not stated) | 56.7% (active)
Cc1nn2c(N3CCN(C(=O)c4ccco4)CC3)cc(C(C)(C)C)nc2c1-c1ccccc1 | 70.2% (active)
CC(=O)Nc1cccc(NC(=O)CSc2ncc(-c3ccc(Cl)cc3)n2Cc2ccco2)c1 | 83.5% (active)
CN(C)S(=O)(=O)c1cccc(COC(=O)C2=COCCO2)c1 | -1.6%
CCCn1nnnc1SCC(=O)c1ccc(NC(C)=O)cc1 | -3.8%
O=C(Nc1sccc1C(=O)N1CCOCC1)c1cccnc1 | 10.9%
COC(=O)c1sccc1NC(=O)c1ccc(OC)cc1 | 13.2%
CC(=O)Oc1c(Cl)c(N2CCOCC2)c(OC(C)=O)c2ccccc12 | -27.5%
CN(C1CCCCC1)S(=O)(=O)c1ccc(NC(=O)C2CCCCC2C(=O)O)cc1 (configuration not stated) | -5.7%
CC(C)c1nc(N2CCN(C(=O)c3ccco3)CC2)c2c3c(sc2n1)CCCC3 | -14.3%
CC(C)Cc1nc(N2CCOCC2)c(C#N)c2c1CCC2 | 64.8% (active)
CCCC(c1nnnn1CC1CCCO1)N1CCN(c2cc(Cl)ccc2C)CC1 (configuration not stated) | 61.1% (active)
